# Laboratory results: PubChem BioAssay AID1159580 (chemical genetic matrix, 2015)
# “And” between values parts separate entries of the source, which are not always exact repeats. Equal entries are not always repeated. Hit rate of the full screen: of about 5,500 compounds, about 2,000 (36%) were called active. Another 18% or so got no clear call; they are omitted. Cut-off read from the data, not from the text of the source: active = normalized growth mostly below about 0.91 (no sharp cut-off); inconclusive = no clear call, values can overlap the other calls; inactive = mostly above about 0.92. The list shows a part of the results.
# Test: chemical genetic growth profiling, strain panel (AID 1159580);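 note: tested at 20 µM; growth read once vehicle control cultures reached saturation at 30 °C; 1 = growth at the plate median or of vehicle wells; lower values mean less growth of the strain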
# Settings: S. cerevisiae deletion strains, growth OD
structure (smiles),measurement,setting,value
O=C(O[C@@H]1Cc2c(O)cc(O)cc2O[C@@H]1c1cc(O)c(=O)c2c(O)c(O)cc([C@H]3Oc4cc(O)cc(O)c4C[C@H]3O)c2c1)c1cc(O)c(O)c(O)c1,normalized growth,"locus YAL021C, strain ccr4, stronger effect = lower value",0.0928 (active)
same,normalized growth,"locus YAL026C, strain drs2, stronger effect = lower value",0.46 (active)
same,normalized growth,"locus YAL030W, strain snc1, stronger effect = lower value",0.715 (active)
same,normalized growth,"locus YBL061C, strain skt5, stronger effect = lower value",0.531 (active)
same,normalized growth,"locus YBR009C, strain hhf1, stronger effect = lower value",0.556 (active)
same,normalized growth,"locus YBR021W, strain FUR4, stronger effect = lower value",0.918 (inactive)
same,normalized growth,"locus YBR023C, strain chs3, stronger effect = lower value",0.457 (active)
same,normalized growth,"locus YBR171W, strain sec66, stronger effect = lower value",0.938 (inactive)
same,normalized growth,"locus YBR229C, strain ROT2, stronger effect = lower value",0.67 (active)
same,normalized growth,"locus YBR231C, strain swc5, stronger effect = lower value",0.427 (active)
same,normalized growth,"locus YBR279W, strain paf1, stronger effect = lower value",0.549 (active)
same,normalized growth,"locus YCL011C, strain gbp2, stronger effect = lower value",0.62 (active)
same,normalized growth,"locus YCL016C, strain dcc1, stronger effect = lower value",0.765 (active)
same,normalized growth,"locus YCL029C, strain bik1, stronger effect = lower value",0.801 (active)
same,normalized growth,"locus YCL061C, strain MRC1, stronger effect = lower value",0.765 (active)
same,normalized growth,"locus YCL069W, strain vba3, stronger effect = lower value",0.797 (active)
same,normalized growth,"locus YCR088W, strain abp1, stronger effect = lower value",0.911 (active)
same,normalized growth,"locus YDL005C, strain med2, stronger effect = lower value",0.949 (inactive)
same,normalized growth,"locus YDL035C, strain GPR1, stronger effect = lower value",0.224 (active)
same,normalized growth,"locus YDL040C, strain nat1, stronger effect = lower value",0.767 (active)
same,normalized growth,"locus YDL074C, strain BRE1, stronger effect = lower value",0.42 (active)
same,normalized growth,"locus YDL101C, strain DUN1, stronger effect = lower value",0.233 (active)
same,normalized growth,"locus YDL134C, strain PPH21, stronger effect = lower value",0.184 (active)
same,normalized growth,"locus YDL185W, strain tfp1, stronger effect = lower value",0.992 (inactive)
same,normalized growth,"locus YDL192W, strain arf1, stronger effect = lower value",0.828 (active)
same,normalized growth,"locus YDR001C, strain nth1, stronger effect = lower value",0.984 (inactive)
same,normalized growth,"locus YDR069C, strain doa4, stronger effect = lower value",0.116 (active)
same,normalized growth,"locus YDR101C, strain arx1, stronger effect = lower value",0.896 (active)
same,normalized growth,"locus YDR137W, strain rgp1, stronger effect = lower value",0.497 (active)
same,normalized growth,"locus YDR150W, strain NUM1, stronger effect = lower value",0.829 (active)
same,normalized growth,"locus YDR159W, strain sac3, stronger effect = lower value",0.838 (active)
same,normalized growth,"locus YDR162C, strain NBP2, stronger effect = lower value",0.144 (active)
same,normalized growth,"locus YDR195W, strain ref2",0.814 (active)
same,normalized growth,"locus YDR297W, strain sur2, stronger effect = lower value",0.599 (active)
same,normalized growth,"locus YDR318W, strain mcm21, stronger effect = lower value",0.877 (active)
same,normalized growth,"locus YDR334W, strain swr1, stronger effect = lower value",0.571 (active)
same,normalized growth,"locus YDR335W, strain msn5, stronger effect = lower value",0.638 (active)
same,normalized growth,"locus YDR388W, stronger effect = lower value",0.93 (inactive)
same,normalized growth,"locus YDR392W, strain spt3, stronger effect = lower value",0.84 (inactive)
same,normalized growth,"locus YDR502C, strain sam2, stronger effect = lower value",0.69 (active)
same,normalized growth,"locus YEL003W, strain gim4, stronger effect = lower value",0.659 (active)
same,normalized growth,"locus YEL037C, strain rad23, stronger effect = lower value",0.709 (active)
same,normalized growth,"locus YEL061C, strain CIN8 (second series), stronger effect = lower value",0.936 (inactive)
same,normalized growth,"locus YER015W, strain faa2, stronger effect = lower value",0.292 (active)
same,normalized growth,"locus YER016W, strain bim1, stronger effect = lower value",0.859 (active)
same,normalized growth,"locus YER110C, stronger effect = lower value",1.03 (inactive)
same,normalized growth,"locus YER111C, strain swi4, stronger effect = lower value",0.694 (active)
same,normalized growth,"locus YER155C, strain BEM2 (second series), stronger effect = lower value",0.849 (active)
same,normalized growth,"locus YER155C, strain BEM2, stronger effect = lower value",0.887 (active)
same,normalized growth,"locus YER167W, strain BCK2, stronger effect = lower value",0.78 (active)
same,normalized growth,"locus YFR010W, strain ubp6, stronger effect = lower value",0.63 (active)
same,normalized growth,"locus YGL078C, strain dbp3, stronger effect = lower value",1.02 (inactive)
same,normalized growth,"locus YGL086W, strain mad1, stronger effect = lower value",0.669 (active)
same,normalized growth,"locus YGL167C, strain pmr1, stronger effect = lower value",0.422 (active)
same,normalized growth,"locus YGL173C, strain kem1, stronger effect = lower value",0.277 (active)
same,normalized growth,"locus YGL227W, strain vid30, stronger effect = lower value",0.991 (inactive)
same,normalized growth,"locus YGL240W, strain doc1, stronger effect = lower value",0.81 (active)
same,normalized growth,"locus YGL248W, strain PDE1, stronger effect = lower value",0.474 (active)
same,normalized growth,"locus YGL253W, strain hxk2, stronger effect = lower value",0.588 (active)
same,normalized growth,"locus YGR135W, strain pre9, stronger effect = lower value",0.789 (active)
same,normalized growth,"locus YGR252W, strain gcn5, stronger effect = lower value",0.75 (active)
same,normalized growth,"locus YHR013C, strain ard1, stronger effect = lower value",0.329 (active)
same,normalized growth,"locus YHR027C, strain rpn1, stronger effect = lower value",0.191 (active)
same,normalized growth,"locus YHR030C, strain SLT2, stronger effect = lower value",1.01 (inactive)
same,normalized growth,"locus YHR079C, strain IRE1 (second series), stronger effect = lower value",0.946 (inactive)
same,normalized growth,"locus YHR079C, strain IRE1, stronger effect = lower value",1.03 (inactive)
same,normalized growth,"locus YHR094C, strain hxt1, stronger effect = lower value",1.02 (inactive)
same,normalized growth,"locus YHR129C, strain ARP1, stronger effect = lower value",0.565 (active)
same,normalized growth,"locus YHR142W, strain chs7, stronger effect = lower value",0.532 (active)
same,normalized growth,"locus YHR200W, strain rpn10, stronger effect = lower value",0.845 (active)
same,normalized growth,"locus YIL066C, strain RNR3, stronger effect = lower value",0.153 (active)
same,normalized growth,"locus YIL073C, strain SPO22, stronger effect = lower value",0.198 (active)
same,normalized growth,"locus YIL125W, strain kgd1, stronger effect = lower value",1.04 (inactive)
same,normalized growth,"locus YIR030C, strain dcg1, stronger effect = lower value",0.973 (inactive)
same,normalized growth,"locus YJL092W, strain hpr5, stronger effect = lower value",0.882 (active)
same,normalized growth,"locus YJL095W, strain BCK1 (second series), stronger effect = lower value",0.489 (active)
same,normalized growth,"locus YJL095W, strain BCK1, stronger effect = lower value",0.185 (active) and 0.996 (inactive)
same,normalized growth,"locus YJL115W, strain asf1, stronger effect = lower value",0.947 (inactive)
same,normalized growth,"locus YJL129C, strain trk1, stronger effect = lower value",0.829 (active)
same,normalized growth,"locus YJL134W, strain LCB3, stronger effect = lower value",0.825 (active)
same,normalized growth,"locus YJL154C, strain vps35, stronger effect = lower value",0.886 (active)
same,normalized growth,"locus YJL164C, strain tpk1, stronger effect = lower value",0.489 (active)
same,normalized growth,"locus YJL166W, strain qcr8, stronger effect = lower value",0.485 (active)
same,normalized growth,"locus YJL168C, strain set2, stronger effect = lower value",0.997 (inactive)
same,normalized growth,"locus YJL187C, strain SWE1 (second series), stronger effect = lower value",0.13 (active)
same,normalized growth,"locus YJL187C, strain SWE1, stronger effect = lower value",0.604 (active)
same,normalized growth,"locus YJR043C, strain POL32, stronger effect = lower value",0.244 (active)
